PubChem BioAssay (EPA / NIEHS)
Several values for one entry are separate records, joined by “and”; a condition that tells them apart may be missing. Equal entries are not always repeated. Results filed as inconclusive are left out. Where a structure was tested more than once in an assay, its records may differ in their call. Activity calls are given as the source filed them. Rule for the calls, unless noted: active = hit-call score of the fitted dose curve at least 0.9, where 1 is the maximum; inactive = score below 0.9.

Tests used:
[1] = CCTE_Shafer_MEA_acute_cross_correlation_area: CCTE's Neural Acute Assay for Area of Cross Correlation, Shafer Lab (AID 2284024);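 note: area under pooled inter-electrode spike cross-correlation near zero lag as percent change from own baseline; curves fitted for loss of cross-correlation area so actives lower synchrony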
Procedure, shortened: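 Primary rat cortical neurons on 48-well MEA plates (16 electrodes/well) were recorded 40 min at baseline on DIV 13 or 15, then 40 min with compound (0.03-40 uM) at 37 C; cross-correlation area expressed as percent change from baseline.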

[2] = CCTE_Shafer_MEA_acute_synchrony_index: CCTE's Neural Acute Assay for Synchrony, Shafer Lab (AID 2284027);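 note: network synchrony index of spontaneous spiking in primary rat cortical neurons on MEAs; fitted for loss of signal so actives lower synchrony relative to DMSO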
Procedure, shortened: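 Primary rat cortical neurons on 16-electrode MEA wells were recorded 40 min at baseline (DIV 13 or 15) and 40 min after compound (0.03-40 uM) at 37 C. Synchrony index (0-1) expressed as percent change from baseline, versus DMSO.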

[3] = target: Estrogen receptor (Homo sapiens) (UniProt P03372); test: CCTE_Deisenroth_AIME_96WELL_LUC_Active: CCTE's 96-well Estrogen Receptor Transactivation Assay with AIME metabolic competence (ERTA luciferase; metabolism positive), Deisenroth Lab (AID 2284023; active = hit-call score of the fitted dose curve at least 0.9, where 1 is the maximum)
Procedure, shortened: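 Chemicals pre-incubated 2 h with alginate-immobilized phenobarbital/beta-naphthoflavone-induced male Sprague Dawley rat liver S9, then medium transferred to VM7Luc4E2 cells for 24 h luciferase read-out. 10-point series 0.002 - 200 uM; fitted relative to 17beta-estradiol.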

[4] = target: Estrogen receptor (Homo sapiens) (UniProt P03372); test: CCTE_Deisenroth_AIME_96WELL_LUC_Inactive: CCTE's 96-well Estrogen Receptor Transactivation Assay without AIME metabolic competence (ERTA luciferase; metabolism negative), Deisenroth Lab (AID 2284025; active = hit-call score of the fitted dose curve at least 0.9, where 1 is the maximum)
Procedure, shortened: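 VM7Luc4E2 breast cells, luciferase read 24 h after dosing with medium pre-incubated 2 h on alginate-water lids (metabolism negative). 10-point series 0.002–200 uM, single technical replicate, n≥4; fit relative to 17beta-estradiol.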

[5] = CCTE_Deisenroth_AIME_96WELL_CTox_Active: Cytotoxicity Assessment (CTOX) in CCTE's 96-well Estrogen Receptor Transactivation Assay with AIME metabolic competence (metabolism positive), Deisenroth Lab (AID 2284028; active = hit-call score of the fitted dose curve at least 0.9, where 1 is the maximum)
Procedure, shortened: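 Chemicals (0.002–200 uM) were first incubated 2 h with alginate-immobilized phenobarbital/beta-naphthoflavone-induced male rat liver S9; conditioned medium then went onto VM7Luc4E2 cells for 24 h, with viability read by protease-substrate fluorescence, fitted bidirectionally.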

[6] = CCTE_Deisenroth_AIME_96WELL_CTox_Inactive: Cytotoxicity Assessment (CTOX) in CCTE's 96-well Estrogen Receptor Transactivation Assay without AIME metabolic competence (metabolism negative), Deisenroth Lab (AID 2284029; active = hit-call score of the fitted dose curve at least 0.9, where 1 is the maximum)
Procedure, shortened: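 Chemicals (10-point series, 0.002-200 uM) were incubated 2 h with alginate-water microspheres lacking S9. The conditioned medium was then transferred onto VM7Luc4E2 cells for 24 h. Viability was measured by protease-substrate cleavage to a fluorescent probe, with loss of signal fitted bidirectionally; n≥4 experimental replicates.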

[7] = CCTE_Shafer_MEA_dev_per_burst_spike_percent: CCTE's Neural Network Formation Assay for Percent of Spikes in a Burst, Shafer Lab (AID 2284032);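 note: fitted as a decrease in burst spike percentage below DMSO baseline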
Procedure, shortened: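 Rat primary cortical neurons on 16-electrode MEA wells, dosed from plating day 0 for 12 days with renewal on DIV 5 and 9; spikes-in-bursts percentage averaged over bursting electrodes, collapsed as AUC across days 5, 7, 9, 12; loss direction versus DMSO.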

[8] = CCTE_Shafer_MEA_dev_active_electrodes_number: CCTE's Neural Network Formation Assay for Number of Active Electrodes, Shafer Lab (AID 2284040; active = hit-call score of the fitted dose curve at least 0.9, where 1 is the maximum;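 note: potency for loss of active electrodes versus DMSO so lower counts are hits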)
Procedure, shortened: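 Rat cortical primary cultures, 1.5 x 10^5 cells/well, PEI-coated MEA, laminin drop. Continuous exposure DIV 0–12; full media/compound change DIV 5, 9. Readout: electrodes with mean firing ≥5 spikes/min; AUC across days; loss vs DMSO.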

[9] = CCTE_Shafer_MEA_dev_burst_rate: CCTE's Neural Network Formation Assay for Burst Rate, Shafer Lab (AID 2284042);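 for AC50: potency for loss of burst rate below DMSO control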
Procedure, shortened: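 Cells plated, treated day 0; recorded DIV 5, 7, 9, 12; fed and re-treated DIV 5, 9. Endpoint: bursts per recording time, active-electrode well mean, trapezoidal AUC, fitted in decreasing direction against DMSO baseline.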

[10] = CCTE_Shafer_MEA_dev_per_burst_interspike_interval: CCTE's Neural Network Formation Assay for Burst Interspike Interval, Shafer Lab (AID 2284044);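 note: mean spike spacing inside bursts as AUC over recordings on days 5 7 9 12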;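 for AC50: potency for a decrease of within-burst interspike interval below DMSO level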
Procedure, shortened: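 Rat cortical primary cultures, 16 electrodes/well; compound from plating, renewed with full media change DIV 5 and 9. Spikes via adaptive detector; per-burst ISI well-mean over active bursting electrodes; AUC of DIV 5/7/9/12 recordings; loss-direction fit vs DMSO.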

[11] = CCTE_Shafer_MEA_dev_burst_duration_mean: CCTE's Neural Network Formation Assay for Mean Burst Duration, Shafer Lab (AID 2284045);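 for AC50: curve fitted for loss meaning shorter burst duration than DMSO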
Procedure, shortened: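 Primary rat cortical neurons on 48-well 16-electrode MEA plates, exposed from day 0 with renewal at DIV 5 and 9; spontaneous activity recorded on days 5, 7, 9, 12. Well-mean burst duration across bursting electrodes, collapsed as trapezoidal AUC; DMSO baseline.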

[12] = CCTE_Shafer_MEA_dev_interburst_interval_mean: CCTE's Neural Network Formation Assay for Mean Interburst Interval, Shafer Lab (AID 2284046);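 note: well-mean interburst interval of bursting electrodes as AUC over four recording days; curve fitted for decrease in interburst interval relative to DMSO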
Procedure, shortened: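 Developing rat cortical networks on 48-well MEAs receive compound from the day of plating. Burst intervals from each active electrode are averaged per well, and AUC over the recording days is fitted in the negative direction against DMSO.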

[13] = CCTE_Shafer_MEA_dev_inter_network_spike_interval_mean: CCTE's Neural Network Formation Assay for Mean Inter-network Spike Interval, Shafer Lab (AID 2284047);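 for AC50: potency for a decrease in mean inter-network spike interval below DMSO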
Procedure, shortened: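 Rat cortical cultures, 1.5 x 10^5 cells/well on 48-well MEA plates; continuous exposure days 0–12, medium and compound refreshed DIV 5, 9. Mean time between consecutive network-spike peaks; AUC across DIV 5/7/9/12; DMSO baseline, negative fitting direction.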

[14] = CCTE_Shafer_MEA_dev_network_spike_number: CCTE's Neural Network Formation Assay for Number of Network Spikes, Shafer Lab (AID 2284048);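 note: synchronized bursts across electrodes counted on days 5 7 9 12 and integrated as AUC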;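 for AC50: fit as a loss of signal meaning fewer network spikes than DMSO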
Procedure, shortened: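 Primary rat cortical neurons on PEI/laminin 48-well MEA plates, dosed from plating day 0 for 12 days, renewed at DIV 5 and 9. Network spike counts recorded DIV 5, 7, 9, 12, collapsed as trapezoidal AUC; DMSO baseline.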

[15] = CCTE_Shafer_MEA_dev_network_spike_peak: CCTE's Neural Network Formation Assay for Mean Number of Electrodes in Network Spike, Shafer Lab (AID 2284049);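 note: fitted for loss of signal meaning fewer electrodes in network spikes than DMSO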
Procedure, shortened: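 Network-spike peak electrode count from recordings on days 5, 7, 9 and 12 was combined as trapezoidal area under the curve. Rat cortical cultures were treated continuously from plating, with compound renewed at each feed (DIV 5, 9); fits versus DMSO.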

[16] = target: Estrogen receptor (Homo sapiens) (UniProt P03372); test: CCTE_Deisenroth_AIME_384WELL_LUC_Active: CCTE's 384-well Estrogen Receptor Transactivation Assay with AIME metabolic competence (ERTA luciferase; metabolism positive), Deisenroth Lab (AID 2284030; active = hit-call score of the fitted dose curve at least 0.9, where 1 is the maximum)
Procedure, shortened: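 Test chemicals (10-point series, 0.002 - 200 uM) were preincubated 2 hours with alginate-immobilized phenobarbital/beta-naphthoflavone-induced male Sprague Dawley rat liver S9; conditioned medium then went onto VM7Luc4E2 breast cells for 24 hour. Luciferase gain-of-signal fitted relative to 17beta-estradiol.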

[17] = CCTE_Deisenroth_AIME_384WELL_CTox_Active: Cytotoxicity Assessment (CTOX) in CCTE's 384-well Estrogen Receptor Transactivation Assay with AIME metabolic competence (metabolism positive), Deisenroth Lab (AID 2284037; active = hit-call score of the fitted dose curve at least 0.9, where 1 is the maximum;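 note: activity means signal loss indicating cell death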)
Procedure, shortened: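 Chemicals pre-incubated 2 hours with alginate-immobilised phenobarbital/beta-naphthoflavone-induced male Sprague Dawley rat liver S9, then conditioned medium applied 24 hour to VM7Luc4E2 cells. Viability by fluorogenic protease substrate; 10-point series 0.002 - 200 uM.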

[18] = target: Estrogen receptor (Homo sapiens) (UniProt P03372); test: CCTE_Deisenroth_AIME_384WELL_LUC_Inactive: CCTE's 384-well Estrogen Receptor Transactivation Assay without AIME metabolic competence (ERTA luciferase; metabolism negative), Deisenroth Lab (AID 2284038; active = hit-call score of the fitted dose curve at least 0.9, where 1 is the maximum;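 note: VM7Luc4E2 breast cells given medium preincubated 2 h with S9-free microspheres; hits raise estrogen receptor luciferase signal so potencies reflect agonists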)
Procedure, shortened: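 Chemicals (10-point series, 0.002 - 200 uM) were incubated 2 hours with alginate-water microsphere lids lacking S9, then the conditioned medium was transferred to VM7Luc4E2 breast cells for 24 hour. Luciferase induction was read by bioluminescence, fitted upward relative to 17beta-estradiol.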

[19] = CCTE_Deisenroth_AIME_384WELL_CTox_Inactive: Cytotoxicity Assessment (CTOX) in CCTE's 384-well Estrogen Receptor Transactivation Assay without AIME metabolic competence (metabolism negative), Deisenroth Lab (AID 2284039; active = hit-call score of the fitted dose curve at least 0.9, where 1 is the maximum;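 note: cell viability via live-cell protease substrate cleaved to fluorescent probe; cells exposed 24 h to medium preincubated 2 h with alginate-water beads without S9; loss of fluorescence signal means loss of viability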)
Procedure, shortened: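 Metabolism-negative arm: chemicals (10-point, 0.002 - 200 uM) preincubated 2 h with alginate-water lids, medium moved onto VM7Luc4E2 cells for 24 h. Fluorescent live-cell protease readout; bidirectional curve fit.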

[20] = target: Estrogen receptor (Homo sapiens) (UniProt P03372); test: CCTE_Deisenroth_AIME_384WELL_LUC_Shift: CCTE's 384-well Estrogen Receptor Transactivation Assay with AIME metabolic competence data shift (ERTA luciferase; difference in metabolism positive and negative), Deisenroth Lab (AID 2284041);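 note: shift is response with S9 minus without S9 so positive means metabolism raised ER signal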
Procedure, shortened: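 Chemicals (0.002–200 uM, 10 points) pre-incubated 2 h with alginate-encapsulated induced male Sprague Dawley rat liver S9 or S9-free, then medium applied 24 h to VM7Luc4E2 cells; luciferase. Endpoint is per-concentration difference, S9-positive minus negative.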

Sequence of Estrogen receptor (Homo sapiens) (P03372 whole entry, looked up): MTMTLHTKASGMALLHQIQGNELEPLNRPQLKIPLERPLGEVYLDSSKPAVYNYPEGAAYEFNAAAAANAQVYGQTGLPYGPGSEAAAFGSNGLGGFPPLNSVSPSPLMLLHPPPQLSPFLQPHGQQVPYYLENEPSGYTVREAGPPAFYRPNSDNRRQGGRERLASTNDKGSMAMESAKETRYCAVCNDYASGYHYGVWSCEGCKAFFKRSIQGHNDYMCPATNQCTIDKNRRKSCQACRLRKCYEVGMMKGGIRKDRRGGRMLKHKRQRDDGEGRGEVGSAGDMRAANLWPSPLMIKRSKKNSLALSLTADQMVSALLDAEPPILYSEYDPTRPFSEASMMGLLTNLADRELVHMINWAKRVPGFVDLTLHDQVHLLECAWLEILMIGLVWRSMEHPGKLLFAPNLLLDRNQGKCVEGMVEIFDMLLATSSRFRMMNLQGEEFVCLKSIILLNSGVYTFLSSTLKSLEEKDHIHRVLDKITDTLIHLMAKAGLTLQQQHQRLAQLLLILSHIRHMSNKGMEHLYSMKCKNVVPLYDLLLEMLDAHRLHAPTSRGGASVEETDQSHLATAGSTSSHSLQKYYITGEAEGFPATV

With `OC(c1ccc(Cl)cc1)(c1cncnc1)c1ccccc1Cl` (configuration not stated) the AC50 [1] was 0.761 µM (active) and the AC50 [2] was 3.05 µM (active).
For `CCOP(=S)(OCC)SCn1c(=O)oc2cc(Cl)ccc21`, the outcome [1] was “inactive” and the AC50 [2] was 29.3 µM (active).
With `Fc1ccc(Oc2ccnc3cc(Cl)cc(Cl)c23)cc1` the outcome [1] was “inactive” and the outcome [2] was “inactive”.
For `COc1ccc(C(c2ccc(OC)cc2)C(Cl)(Cl)Cl)cc1`, the AC50 [3] was 1.1 µM (active), the outcome [1] was “inactive” and the AC50 [4] was 3.77 µM (active). For the same compound, the AC50 [2] was 27.4 µM (active), the AC50 [5] was 102 µM (active) and the AC50 [6] was 72.4 µM (active). For the same compound, the AC50 [7] was 4.51 µM (active), the AC50 [8] was 6.74 µM (active) and the outcome [9] was “inactive”. For the same compound, the outcome [10] was “inactive”, the outcome [11] was “inactive” and the outcome [12] was “inactive”. The outcome [13] was “inactive”, the outcome [14] was “inactive” and the AC50 [15] was 8.43 µM (active).
For `CON(C)C(=O)Nc1ccc(Cl)c(Cl)c1`, the outcome [1] was “inactive” and the AC50 [2] was 6.56 µM (active).
For `N#CC(CCc1ccc(Cl)cc1)(Cn1cncn1)c1ccccc1` (configuration not stated), the outcome [1] was “inactive” and the outcome [2] was “inactive”.
In the case of `CCCC1COC(Cn2cncn2)(c2ccc(Cl)cc2Cl)O1` (configuration not stated), the outcome [1] is reported as “inactive” and the AC50 [2] is reported as 17.5 µM (active).
With `COC(=O)N(OC)c1ccccc1COc1ccn(-c2ccc(Cl)cc2)n1` the AC50 [1] was 0.0374 µM (active), the AC50 [2] was 1.73 µM (active) and the outcome [16] was “inactive”. For the same compound, the AC50 [7] was 184 nM (active) and 27 nM (active), the AC50 [17] was 2.68 µM (active) and the outcome [18] was “inactive”. The AC50 [19] was 19.8 µM (active), the AC50 [8] was 77 nM (active) and 13.7 nM (active) and the outcome [20] was “inactive”. The AC50 [9] was 0.0914 µM (active), the outcome [9] was “inactive” and the AC50 [10] was 269 nM (active) and 50 nM (active). For the same compound, the AC50 [11] was 0.129 µM (active), the outcome [11] was “inactive” and the AC50 [12] was 264 nM (active) and 13.7 nM (active). The AC50 [13] was 0.128 µM (active), the outcome [13] was “inactive” and the AC50 [14] was 0.0669 µM (active). For the same compound, the outcome [14] was “inactive” and the AC50 [15] was 72.5 nM (active) and 15.9 nM (active).
